# Experimental data as given in the OligoGym collection.
# Tests used:
# Assay in all cases: pooled miR-30 sensor sort-seq; sequence = guide strand
# Conditions in all cases: shRNA
# C13orf33 = molecular target: C13orf33
# C14orf109 = molecular target: C14orf109
# C14orf105 = molecular target: C14orf105
# C14orf149 = molecular target: C14orf149
# C15orf54 = molecular target: C15orf54
# C17orf71 = molecular target: C17orf71
# C19orf33 = molecular target: C19orf33
# C19orf26 = molecular target: C19orf26
# C19orf48 = molecular target: C19orf48
# C19orf43 = molecular target: C19orf43
# C1QL1 = molecular target: C1QL1
# C1orf61 = molecular target: C1orf61
# C2orf82 = molecular target: C2orf82
# C6orf105 = molecular target: C6orf105
# C6orf58 = molecular target: C6orf58
# CA8 = molecular target: CA8
# CADM4 = molecular target: CADM4
# CAPNS2 = molecular target: CAPNS2
# CBWD1 = molecular target: CBWD1
# CCDC102B = molecular target: CCDC102B
# CCDC56 = molecular target: CCDC56
# CD180 = molecular target: CD180
# CD320 = molecular target: CD320
# CDC23 = molecular target: CDC23
# CEP110 = molecular target: CEP110
# CENPE = molecular target: CENPE
# CEP55 = molecular target: CEP55
# CENPO = molecular target: CENPO
# Also: reference of the scale not given here.
sequence,measurement,setting,value
TTACACTGAACTTTCGGTCAGA,sensor-assay potency score (higher = more potent),C13orf33,0.151
TTCATCATTCTCCATGCTCTGT,sensor-assay potency score (higher = more potent),C14orf109,-0.667
TTTCTAGTACCTGCTTTGCTTT,sensor-assay potency score (higher = more potent),C14orf105,-0.906
TAATTTAGAGAAAACAGTCCTT,sensor-assay potency score (higher = more potent),C14orf149,0.523
TTCAAGGAGTGTGTCCATGTGG,sensor-assay potency score (higher = more potent),C14orf109,-0.159
TTCTATTATAAAGCTTGCTGTA,sensor-assay potency score (higher = more potent),C14orf149,-1.15
TTCTTTTCTAGTACCTGCTTTG,sensor-assay potency score (higher = more potent),C14orf105,-0.834
TTTGCTTTGTGCATTGTCCTGG,sensor-assay potency score (higher = more potent),C14orf105,0.729
TAACTGCCAAGCATATAGGGAT,sensor-assay potency score (higher = more potent),C14orf109,-0.363
TCTATCTGTCTTCTTATCTTGG,sensor-assay potency score (higher = more potent),C13orf33,-0.385
AAACATAGTAAAATGCTGCTGC,sensor-assay potency score (higher = more potent),C14orf109,0.701
TTAATAATACTTGTTTCTCTGT,sensor-assay potency score (higher = more potent),C14orf105,-0.864
TAACTTTCTCCAATCACTGAGG,sensor-assay potency score (higher = more potent),C13orf33,-0.682
TAATCGTCTCCTTCTTTTCTGG,sensor-assay potency score (higher = more potent),C13orf33,-0.326
TTAAAATCACCACATTTCGCTT,sensor-assay potency score (higher = more potent),C14orf149,-0.838
TACAATCCCACTCCAATCCATC,sensor-assay potency score (higher = more potent),C14orf109,-0.538
ATAGGAACAAAAACATCTGTAA,sensor-assay potency score (higher = more potent),C14orf109,-0.255
TAACTTAATCGTCTCCTTCTTT,sensor-assay potency score (higher = more potent),C13orf33,-0.331
TATCTGTCTTCTTATCTTGGGG,sensor-assay potency score (higher = more potent),C13orf33,-0.395
TTTTCTTTAACTCCATTTGGGC,sensor-assay potency score (higher = more potent),C14orf105,-0.637
TCTTCTATTATAAAGCTTGCTG,sensor-assay potency score (higher = more potent),C14orf149,-0.472
TTCCTGAAGTAATTACTCGTGG,sensor-assay potency score (higher = more potent),C14orf105,-0.0565
ATGTCCAGGAACATCCACCATG,sensor-assay potency score (higher = more potent),C14orf149,-1.62
TTCCCTGTGAATACTGAGCCAG,sensor-assay potency score (higher = more potent),C14orf149,-0.697
TTCCTTTACATTTATAACCATT,sensor-assay potency score (higher = more potent),C15orf54,-1.28
AACAACAACAAGAATATCCTGC,sensor-assay potency score (higher = more potent),C15orf54,0.568
TACTTGACCATGAACTTCTGGA,sensor-assay potency score (higher = more potent),C17orf71,0.427
TTCTTCTTCACTTTGGGCTTCT,sensor-assay potency score (higher = more potent),C19orf33,0.272
TTCTCCTTCTTCTTCACTTTGG,sensor-assay potency score (higher = more potent),C19orf33,-0.173
TTCACTTTGGGCTTCTTGGCCT,sensor-assay potency score (higher = more potent),C19orf33,-0.157
TCATTGAAGGAGACCCGGCGGC,sensor-assay potency score (higher = more potent),C19orf26,-0.71
TTCGGTCTCCGCATCCTGGCAC,sensor-assay potency score (higher = more potent),C19orf26,-0.126
CCACTTATCCACCTTCTCCTGG,sensor-assay potency score (higher = more potent),C19orf48,-1.46
TGAGTCACACTCGTGGATGGTG,sensor-assay potency score (higher = more potent),C19orf26,-0.617
TTGAACAGCTCCAGGAAGCTGC,sensor-assay potency score (higher = more potent),C19orf43,-0.652
ATAGGCCTGGTCACAATAGGGA,sensor-assay potency score (higher = more potent),C19orf48,-0.793
AACAGCTCCAGGAAGCTGCCGT,sensor-assay potency score (higher = more potent),C19orf43,-0.55
TTGTCCTGCGTCTTGCGGCTCT,sensor-assay potency score (higher = more potent),C19orf26,-0.61
TAAATAGTTATGTACATCGCAG,sensor-assay potency score (higher = more potent),C19orf43,-0.74
TTCTTGACCTTGAAATAGGGGC,sensor-assay potency score (higher = more potent),C19orf26,-0.421
ATCATCGTCACCGCACTGGTGA,sensor-assay potency score (higher = more potent),C19orf43,-0.305
TTCCACTTCTTGACCTTGAAAT,sensor-assay potency score (higher = more potent),C19orf26,-1.35
TCCGTGTCCGAATCGCTGGAGC,sensor-assay potency score (higher = more potent),C19orf33,-1.74
AAGTCCTTGTGCACTGGGTTGG,sensor-assay potency score (higher = more potent),C19orf48,-0.738
TAGGCCTGGTCACAATAGGGAA,sensor-assay potency score (higher = more potent),C19orf48,-1.64
TCTCCTTCTTCTTCACTTTGGG,sensor-assay potency score (higher = more potent),C19orf33,-0.407
TAATACCTCATCCTCCGTCTTC,sensor-assay potency score (higher = more potent),C19orf43,-0.695
TTTATCATCGTCACCGCACTGG,sensor-assay potency score (higher = more potent),C19orf43,0.198
ACATCCGTGTCCGAATCGCTGG,sensor-assay potency score (higher = more potent),C19orf33,-1.43
TCTCGTGCTGCTTGGAGCCAGC,sensor-assay potency score (higher = more potent),C19orf33,-1.2
TGTTCTATGAAGTCTCACGAGG,sensor-assay potency score (higher = more potent),C19orf43,-1.02
ATCCGTGTCCGAATCGCTGGAG,sensor-assay potency score (higher = more potent),C19orf33,-0.418
TTGACCTTGAAATAGGGGCTGG,sensor-assay potency score (higher = more potent),C19orf26,-0.605
TCCGTCAGTGTGTACCGGCGAC,sensor-assay potency score (higher = more potent),C19orf26,-0.95
TCTCCTGGGTGTGTGGCTCAGC,sensor-assay potency score (higher = more potent),C19orf48,-0.768
TACTTGTTAATACCTCATCCTC,sensor-assay potency score (higher = more potent),C19orf43,-0.735
TTATCATCGTCACCGCACTGGT,sensor-assay potency score (higher = more potent),C19orf43,-1.04
TTGGCTACTATTCCCGTCTTGA,sensor-assay potency score (higher = more potent),C19orf43,0.118
TTCTGGCCTGCTTCACCCCTGG,sensor-assay potency score (higher = more potent),C19orf48,-0.772
TGAGCTTGGGATCTCCCCCGTG,sensor-assay potency score (higher = more potent),C19orf33,-0.899
AACTTTGTGGGGACTGAGCTTG,sensor-assay potency score (higher = more potent),C19orf33,-0.364
AAGAGCTGTGGTGTCCTTGCTT,sensor-assay potency score (higher = more potent),C19orf33,0.114
TGGAGCACCAGGCCAGGCGGTG,sensor-assay potency score (higher = more potent),C19orf48,-1.89
TTGAGGGCTAGTTTGTTCCCGC,sensor-assay potency score (higher = more potent),C19orf43,-0.869
TCGCCTGAGTCACACTCGTGGA,sensor-assay potency score (higher = more potent),C19orf26,-1.57
TTGGCGAACAAGTTCACGCCGC,sensor-assay potency score (higher = more potent),C19orf43,-0.437
TCCGAATCGCTGGAGCTGCTGC,sensor-assay potency score (higher = more potent),C19orf33,-0.94
TAGGGGTCGCACACCATGCGGC,sensor-assay potency score (higher = more potent),C1QL1,-0.617
AAGATCATGGAATTTCTCCTGA,sensor-assay potency score (higher = more potent),C1orf61,0.708
TGGAACATCGTCTGTGAGCACC,sensor-assay potency score (higher = more potent),C2orf82,-1.29
TTAAATTTAAGTATCACTCTCT,sensor-assay potency score (higher = more potent),C6orf105,1.11
TTATATGATCTAATCAAGGTTG,sensor-assay potency score (higher = more potent),C6orf58,-0.152
TTCATATTAATAACAACTCTGG,sensor-assay potency score (higher = more potent),CA8,-0.115
TATAGGACCATTGTCTTCCTCC,sensor-assay potency score (higher = more potent),CA8,-0.229
TCTGTCTGTACTTCCTGTCCTG,sensor-assay potency score (higher = more potent),CADM4,0.306
TGGATGACAACTATGGACCCAT,sensor-assay potency score (higher = more potent),CADM4,-0.33
TAATTCAGCAGTAAAAGGCAGC,sensor-assay potency score (higher = more potent),CAPNS2,-0.377
TACATCTTCTTCTGGAACCAGG,sensor-assay potency score (higher = more potent),CBWD1,-0.734
TTTGTGACATCTTGAAATCAGG,sensor-assay potency score (higher = more potent),CCDC102B,-1.26
ACCATAAATAGCCAACACCAGG,sensor-assay potency score (higher = more potent),CCDC56,-2.43
TCGAGTAGAAGGTGTAACCATA,sensor-assay potency score (higher = more potent),CCDC56,-1.07
TTTAACTGCAAAAAATAGCAGA,sensor-assay potency score (higher = more potent),CD180,-0.349
TTGCGCAGTTTCTTGTCAGTTC,sensor-assay potency score (higher = more potent),CD320,-0.101
TCATCGCTGCCATCGCTGCAGT,sensor-assay potency score (higher = more potent),CD320,-1.32
TCTATCAACTGCAACTCTGTGT,sensor-assay potency score (higher = more potent),CDC23,0.16
TTTCTTTCTGTCAAGAACTGGT,sensor-assay potency score (higher = more potent),CEP110,-0.248
TAAACCAAAAACTTGCTCCTGA,sensor-assay potency score (higher = more potent),CEP110,0.902
TTGAGTGTCTCCTCTACTCTTC,sensor-assay potency score (higher = more potent),CENPE,-0.033
TAACCCATTAGCAATAACCTGA,sensor-assay potency score (higher = more potent),CEP55,-0.42
TAACAGATTATTGTCATCCTGC,sensor-assay potency score (higher = more potent),CEP110,0.569
TTGAAGAACTTCTTGCAGCCTC,sensor-assay potency score (higher = more potent),CENPE,0.172
TTTTGTAGCACTGATTTCCTTT,sensor-assay potency score (higher = more potent),CENPE,-0.158
TTATACAGCAATCTAGCACAGA,sensor-assay potency score (higher = more potent),CENPO,-0.484
TATAGTACCATTGTAGCCTTGT,sensor-assay potency score (higher = more potent),CENPE,0.768
TAAGCATTCAGGTACTCGCAGA,sensor-assay potency score (higher = more potent),CENPO,-0.982
TTTATGCCTATCATCTTCCAGA,sensor-assay potency score (higher = more potent),CEP55,-0.706
TTTAGGTTTAGAAACCTCCTCA,sensor-assay potency score (higher = more potent),CENPO,0.397
TTTTGCAGCTATCTCTTCCAGG,sensor-assay potency score (higher = more potent),CENPO,0.117
TTTGTGAATACAACAGCTGATT,sensor-assay potency score (higher = more potent),CEP55,-0.95
TTTATGGTCTTGATAGTCCAAA,sensor-assay potency score (higher = more potent),CEP110,-1.01
TTCTTTTTCTCTAACTCTCGGA,sensor-assay potency score (higher = more potent),CEP110,-0.414
TTTCTCAATTTCTAGGACCTGT,sensor-assay potency score (higher = more potent),CEP110,-0.0728
TATTTCTCTGATGTGCTCCCAG,sensor-assay potency score (higher = more potent),CENPO,-0.111
TTGCATTGCTGAAATGTCGTTA,sensor-assay potency score (higher = more potent),CEP110,0.524
TATTTTTTGAAACTGAAGGAAG,sensor-assay potency score (higher = more potent),CENPO,-1.18
TTCATCTGCAATCTCAACTTGC,sensor-assay potency score (higher = more potent),CEP110,0.351
TTGCTCATTGATCTCCACTGTT,sensor-assay potency score (higher = more potent),CENPO,-0.258
TAGTCTACCACTCAACTGCTTG,sensor-assay potency score (higher = more potent),CEP110,-1.16
TTGATCTCCACTGTTTGGTTGG,sensor-assay potency score (higher = more potent),CENPO,0.162
TTCTTCTTGCTGCTTTAGCAGA,sensor-assay potency score (higher = more potent),CEP55,-1.21
TAGCTGTTCATTTTGCTGCTTT,sensor-assay potency score (higher = more potent),CENPE,-0.023
TTTATTGATGAGTTGAAGCAGT,sensor-assay potency score (higher = more potent),CEP55,-0.0395
TTGAGAGTCTATGTATTCCTGT,sensor-assay potency score (higher = more potent),CENPE,0.505
TAGGTTTAGAAACCTCCTCAGC,sensor-assay potency score (higher = more potent),CENPO,-1.26
TTGAAACTGAAGGAAGTCCCGA,sensor-assay potency score (higher = more potent),CENPO,0.077
TTATTTTTTGAAACTGAAGGAA,sensor-assay potency score (higher = more potent),CENPO,-0.369
TTGTCTTGTATCTCTTTCCTCA,sensor-assay potency score (higher = more potent),CENPE,0.236
TTGTGTGGTAGGATTAACCTGG,sensor-assay potency score (higher = more potent),CENPE,0.117
TTTCTGTATGACAAGGTCCACA,sensor-assay potency score (higher = more potent),CENPO,-1.24
TAGTTGTATAGCTTCTTCCAGT,sensor-assay potency score (higher = more potent),CEP110,-0.43
